Assay [1] has as its system Aerobactin synthetase IucA (Klebsiella pneumoniae). As to the kind of experiment: IucA aerobactin synthetase inhibitors, biochemical, Tocris library, absorbance (AID 1345561).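 Also: 100% = enzyme without compound and 0% = no enzyme.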 The conditions noted are these: purified IucA enzyme assay, absorbance (OD) read-out; stronger effect = lower value;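 tested at 8 µM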.
The nature of assay [2]: modifiers of HSF1 nuclear foci, imaging, Selleck Cancer Library (AID 1347162; in the data active = plate-normalised HSF1 focus index below about 0.46). The conditions noted are these: human cells, at 10 µM; SSMD: measured here: HSF1 foci SSMD mean; cell count: measured here: cell number; plate-normalised HSF1 focus index: stronger effect = lower value.
The target in assay [3] is Mitogen-activated protein kinase 7 (Homo sapiens) (UniProt Q13164). As to the kind of experiment: ERK5 transactivation activators in reporter cells, primary screen, cell-based, HTS (AID 1508626;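 active = luciferase signal above three times the same-plate solvent-only control wells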;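 also: luciferase driven by Gal4-ERK5 fusion binding five Gal4 sites before minimal TATA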). The conditions noted are these: HeLa Gal4-ERK5 transactivation, 18 h, at 5 µM, stronger effect = higher value.
Assay [4] in a line: phospholipid biosynthesis inhibitors in animal cells, primary screen, cell-based, LOPAC library, screen 4 (AID 1347384). The conditions noted are these: phospholipid biosynthesis inhibition screen, at 10 µM.
Assay [5] is described as follows: hESC survival regulators, cell-based (AID 493140).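 Also: cells exposed to compounds for four days before counting.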 The conditions noted are these: human embryonic stem cell survival screen; stronger effect = higher value.
The nature of assay [6]: LFS_MB_1R medulloblastoma cell growth inhibition, synergistic combos for chromothripsis tumors, cisplatin or BGB combos (AID 1671452; in the data active = inhibition above about 80%;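 also: cells exposed for 96 hours before readout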). The conditions noted are these: LFS_MB_1R medulloblastoma cells, stronger effect = higher value.
Assay [7] is described as follows: CRL2098 osteosarcoma cell growth inhibition, synergistic combos for chromothripsis tumors, BGB or cisplatin IC20 combos (AID 1671454; in the data active = inhibition above about 80%;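 also: cells exposed for 96 h before readout; 0% = vehicle DMSO and 100% = killing by high DMSO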). The conditions noted are these: CRL2098 osteosarcoma cells, drug combinations, stronger effect = higher value.
The nature of assay [8]: HD-MB03 medulloblastoma cell growth inhibition, synergistic combos for chromothripsis tumors, BGB or cisplatin IC20 combos (AID 1671455; in the data active = inhibition above about 83%;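 also: 0% = vehicle DMSO and 100% = high DMSO as cytotoxic control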). The conditions noted are these: HD-MB03 medulloblastoma cells, stronger effect = higher value.
A short description of assay [9]: UWB1.289 ovarian carcinoma cell growth inhibition, synergistic combos for chromothripsis tumors, BGB or cisplatin combos (AID 1671456; in the data active = inhibition above about 80%;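 also: cells exposed to compound for four days; 0% = vehicle DMSO and 100% = killing by high DMSO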). The conditions noted are these: UWB1.289 ovarian carcinoma cells, stronger effect = higher value.
A short description of assay [10]: LFS_MB_2R medulloblastoma cell growth inhibition, synergistic combos for chromothripsis tumors, cisplatin combos (AID 1671457; in the data active = inhibition above about 80%;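 also: cells exposed to compound for four days before readout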). The conditions noted are these: LFS_MB_2R medulloblastoma cells, stronger effect = higher value.
A short description of assay [11]: UWB1.289_BRCA1 ovarian cancer growth, cell-based, BGB or cisplatin combinations (AID 1671459; in the data active = inhibition above about 80%). The conditions noted are these: UWB1.289 BRCA1 ovarian carcinoma, drug combinations, stronger effect = higher value.
Assay [12] in a line: human astrocyte viability loss, single and combined drugs, cytotoxicity control for chromothriptic childhood tumor combination screen, cell-based, BGB or cisplatin IC20 combos (AID 1671460; in the data active = inhibition above about 80%;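 also: cells exposed to compounds for 96 hours before viability readout; 0% = vehicle and 100% = killing control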). The conditions noted are these: Human astrocytes, drug combinations, stronger effect = higher value.
A short description of assay [13]: circadian clock period modulators, cell-based, LOPAC library, luminescence reporter (AID 2774).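 Also: values are relative to mean of DMSO wells on each plate.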 The conditions noted are these: circadian reporter cells, at 7 µM, actives lie on both sides.
In assay [14] the test system is Hepatitis C virus NS3 helicase. Kind of assay: HCV NS3 helicase inhibitors, primary screen, biochemical, fluorescence polarization, LOPAC1280 library (AID 687035; in the data active = inhibition above about 37%). The conditions noted are these: Purified HCV NS3 helicase, Cy5-dT15 ssDNA binding fluorescence polarization; stronger effect = higher value; concentration not given here. On the technique in general: Fluorescence polarisation rises when a labelled molecule tumbles more slowly, as on binding a larger partner.

A short description of assay [15]: Cy5 fluorescence quenching or enhancement artefacts, artefact control for HCV NS3 helicase inhibitor project, biochemical, LOPAC1280 (AID 687037). The conditions noted are these: Cy5-DNA-NS3h complex fluorescence interference counterscreen. For orientation: Counterscreens check selectivity or assay interference.
A short description of assay [16]: polyglutamine-triggered caspase-3 activation inhibitors, cell-based (AID 1583). The conditions noted are these: polyglutamine-induced caspase-3 activation, cell assay; stronger effect = higher value;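 tested at 10 µM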.
The nature of assay [17]: suppressors of polyQ aggregation in yeast, 75Q-TubU reporter (AID 1593). The conditions noted are these: Yeast 75Q polyglutamine aggregation reporter.
A short description of assay [18]: rescue of polyQ-huntingtin neuronal dysfunction in worms, whole organism, C. elegans mechanosensory neurons, N-terminal huntingtin (AID 1599). The conditions noted are these: touch response, stronger effect = higher value.
Assay [19] is described as follows: inhibitors of mitochondrial cytochrome c release, biochemical, purified mitochondria (AID 1603).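 Also: mouse liver mitochondria challenged with calcium chloride; signal normalized to the plate average as 100%.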 The conditions noted are these: stronger effect = lower value.
Assay [20] can be described thus: inhibitors of polyQ protein aggregation (AID 1604). The conditions noted are these: polyglutamine-induced protein aggregation inhibition assay; stronger effect = higher value; tested at 2.5 µM.
Where [21] appears, read: measured here: combination with cisplatin, at 0.5 µM.
[22] abbreviates: measured here: combination with cisplatin, at 5 µM.

For some assays here: Entries with a potency or affinity are not part of this list. The source made the active and inactive calls. Unless noted, no rule for the calls is given here.

In general, remaining activity refers to the signal under treatment as a percentage of the control signal. In general, inhibition refers to the relative decrease from the control value, in per cent.

Mitogen-activated protein kinase 7 (Homo sapiens), sequence (Q13164 whole entry, looked up, the tested form may be a part): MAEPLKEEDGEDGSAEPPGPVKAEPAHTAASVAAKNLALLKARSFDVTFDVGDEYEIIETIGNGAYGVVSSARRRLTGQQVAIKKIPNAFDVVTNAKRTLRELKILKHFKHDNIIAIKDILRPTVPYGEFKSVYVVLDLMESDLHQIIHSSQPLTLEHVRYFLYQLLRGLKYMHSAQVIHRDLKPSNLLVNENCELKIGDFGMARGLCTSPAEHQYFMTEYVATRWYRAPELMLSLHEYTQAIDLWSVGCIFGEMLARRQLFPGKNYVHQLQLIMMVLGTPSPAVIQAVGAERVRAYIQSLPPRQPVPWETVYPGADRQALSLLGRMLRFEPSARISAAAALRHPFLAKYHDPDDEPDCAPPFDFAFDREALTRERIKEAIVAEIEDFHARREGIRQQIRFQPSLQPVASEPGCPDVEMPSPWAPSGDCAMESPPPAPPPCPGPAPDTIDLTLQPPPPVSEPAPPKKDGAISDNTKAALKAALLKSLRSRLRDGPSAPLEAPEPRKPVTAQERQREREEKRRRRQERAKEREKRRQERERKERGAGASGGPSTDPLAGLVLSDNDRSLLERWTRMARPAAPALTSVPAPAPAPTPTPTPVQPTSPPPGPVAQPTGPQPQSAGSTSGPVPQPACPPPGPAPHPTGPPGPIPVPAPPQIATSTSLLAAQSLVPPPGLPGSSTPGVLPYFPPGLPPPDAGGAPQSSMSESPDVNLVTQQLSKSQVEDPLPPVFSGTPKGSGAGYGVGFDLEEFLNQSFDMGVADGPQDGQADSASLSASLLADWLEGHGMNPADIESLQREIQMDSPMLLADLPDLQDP

On to `Cc1cccc(CCN2CCC(C(=O)c3ccc(NS(C)(=O)=O)cc3)CC2)n1`, for which, in assay [1], the remaining activity was 104% (inactive).
`CN(C)CCOc1ccc(/C(=C(/CCCl)c2ccccc2)c2ccccc2)cc1`: in assay [2], the SSMD was -11.1, the cell count amounted to 3260 and the plate-normalised HSF1 focus index is 0.417 (inactive).
For the molecule `CNCC[C@H](Oc1cccc2ccccc12)c1cccs1`, the luciferase signal in assay [3] is 36 AU (inactive).
`Cc1cc2c(s1)Nc1ccccc1N=C2N1CCN(C)CC1`: the result in assay [4] was inactive. Further, the luciferase signal in [3] is 136 AU (inactive).
For the molecule `COc1c(N2C[C@@H]3CCCN[C@@H]3C2)c(F)cc2c(=O)c(C(=O)O)cn(C3CC3)c12`, the luciferase signal in assay [3] is 64 AU (inactive).
Turning to `CC(=O)NC[C@H]1CN(c2ccc(N3CCOCC3)c(F)c2)C(=O)O1`, the result in assay [4] was inactive.
With `CC(C)(C)NC(=O)[C@@H]1C[C@@H]2CCCC[C@@H]2CN1C[C@@H](O)[C@H](Cc1ccccc1)NC(=O)[C@H](CC(N)=O)NC(=O)c1ccc2ccccc2n1`, the survival in [5] was 25.4 (inactive).
On to `NC(=O)c1ncn(C2OC(CO)C(O)C2O)n1` (stereo not drawn), for which the inhibition was -9.72% (inactive) in assay [6] (at 0.5 µM); -31.9% in [6] (measured here: combination with BGB IC40, at 0.05 µM); 21.6% in [6] (setting [21]); -1.97% in assay [6] (setting [22]); -9.01% (inactive) in assay [7] (at 0.5 µM); -25.7% in assay [7] (measured here: combination with BGB at IC20, at 0.5 µM). Moreover, the inhibition was -6.71% in assay [7] (measured here: combination with cisplatin at IC20, at 0.5 µM); -4.13% (inactive) in assay [8] (at 0.5 µM); -1.27% in assay [8] (measured here: combo with BGB at IC20, at 0.5 µM); -10.7% in [8] (measured here: combo with cisplatin at IC20, at 0.5 µM); 3.07% (inactive) in assay [9] (at 0.5 µM); 9.47% in assay [9] (measured here: inhibition with BGB combination, at 0.05 µM). The inhibition was -5.32% in [9] (measured here: inhibition with cisplatin combination, at 0.05 µM); 1.38% (inactive) in [10] (at 0.5 µM); -4.76% in [10] (setting [21]); 3.14% in assay [10] (setting [22]); 5.54% in assay [11] (BGB combination, concentration series, at 5 µM); 1.33% (inactive) in [11] (at 0.5 µM). Further, the inhibition in assay [11] (cisplatin combination, concentration series, at 5 µM) was 1.04%; in assay [12] (at 0.5 µM), -5.97% (inactive); in assay [12] (measured here: combo with BGB IC20, at 0.5 µM), -5.76%; in assay [12] (measured here: combo with cisplatin IC20, at 0.5 µM) it was -5.35%.
Take `O=C1C(c2c(O)[nH]c3ccccc23)=Nc2ccccc21`: in assay [5], the survival is 88 (inactive).
For `CC(N)(Cc1ccc(O)c(O)c1)C(=O)O` (stereo not drawn), the period change in [13] was -0.1 h (inactive). Moreover, the inhibition in [14] is 0% (inactive). Besides, the fluorescence ratio (interference) in assay [15] is 1 (inactive). For the same molecule, the call in assay [4] was inactive.
For `CN1[C@@H]2CC[C@H]1CC(OC(=O)C(CO)c1ccccc1)C2` (stereo partly drawn), in [3], the luciferase signal was 44 AU (inactive).
Consider `CC(C)c1ccc2c(c1)c(SC(C)(C)C)c(CC(C)(C)C(=O)O)n2Cc1ccc(Cl)cc1`, for which, in assay [13], the period change was 0.025 h (inactive). The inhibition in assay [14] was 0% (inactive). The fluorescence ratio (interference) in assay [15] is 0.9 (inactive). The molecule was classed as inactive in assay [4].
Regarding `Nc1nc(Cl)nc2c1ncn2[C@H]1C[C@H](O)[C@@H](CO)O1`, in [2], the SSMD was -4.5, the cell count worked out at 6930 and the plate-normalised HSF1 focus index is 0.776 (inactive).
Take `CN1CCC[C@H]1c1cccnc1`: the values for the inhibition in assay [16] and in assay [14] were -24.3% and 0% (inactive), respectively. The molecule further came in with a score in assay [17] of 1.39. Besides, the rescue above control in assay [18] is 3.58. For the same molecule, in [19], the cytochrome c release ratio came to 0.71. In [20], this molecule registered an inhibition of aggregation of 47.1%. For the same molecule, in [13], the period change is 0.09 h (inactive). Further, in assay [15], the fluorescence ratio (interference) was 1 (inactive).

The values above are taken from PubChem BioAssay.
